Assay results reported in PubChem BioAssay AID2536 (National Center for Advancing Translational Sciences (NCATS), 2010).

molecular target: Pyruvate kinase PKM (Homo sapiens) (UniProt P14618); assay: Secondary Concentration-Response Assay for Activators of Human Muscle isoform 1 Pyruvate Kinase: for Probe SAR; conditions: purified hPK-M1, ATP production, Kinase-Glo luminescence
Text: NIH Chemical Genomics Center [NCGC]
Matthew G. Vander Heiden, M.D., Ph.D. [Harvard Medical School, 77 Avenue Louis Pasteur, Boston, MA 02115]
Human pyruvate kinase […] (hPK-M1) enzyme was supplied as a highly purified (>95% pure) preparation from Harvard Medical School and assayed for its ability to generate ATP from ADP using phosphoenolpyruvate (PEP) as a substrate. ATP generation was detected in a coupled reaction by luciferase-mediated luminescence, an ATP-dependent process. Pyruvate kinase substrates, PEP and ADP, were present in the assay at Km and approximately 10-fold below Km respectively. The enzyme was assayed at an intermediate level of activity to screen for both inhibitors and activators.
NCGC Assay Protocol Summary for M1-isoform:
Three uL of substrate mix (at r.t.) in assay buffer (50 mM Imidazole pH7.2, 50 mM KCl, 7 mM MgCl2, 0.01% Tween 20, 0.05% BSA) was dispensed into white solid bottom 1,536 well microtiter plates so that the final concentrations of substrates in the assay were 0.1 mM ADP and 0.5 mM PEP. 23 nL of compound were delivered by a pin tool and 1 uL of enzyme mix (final concentration of 1 nM) in assay buffer (4 degree Celsius) was added. Plates were incubated at room temperature for 1 hour. Two uL of detection mix (Kinase-Glo, Promega; at 4 degree Celsius protected from light) was added and luminescence read by a ViewLux (Perkin Elmer) at 1 second exposure/plate. Data were normalized to the uninhibited (row 31). Additionally, a no enzyme and 5-fold enzyme control was dispensed in row 32, split equally between the two conditions.

Chain of Pyruvate kinase PKM (Homo sapiens) (P14618 whole entry, looked up, canonical isoform): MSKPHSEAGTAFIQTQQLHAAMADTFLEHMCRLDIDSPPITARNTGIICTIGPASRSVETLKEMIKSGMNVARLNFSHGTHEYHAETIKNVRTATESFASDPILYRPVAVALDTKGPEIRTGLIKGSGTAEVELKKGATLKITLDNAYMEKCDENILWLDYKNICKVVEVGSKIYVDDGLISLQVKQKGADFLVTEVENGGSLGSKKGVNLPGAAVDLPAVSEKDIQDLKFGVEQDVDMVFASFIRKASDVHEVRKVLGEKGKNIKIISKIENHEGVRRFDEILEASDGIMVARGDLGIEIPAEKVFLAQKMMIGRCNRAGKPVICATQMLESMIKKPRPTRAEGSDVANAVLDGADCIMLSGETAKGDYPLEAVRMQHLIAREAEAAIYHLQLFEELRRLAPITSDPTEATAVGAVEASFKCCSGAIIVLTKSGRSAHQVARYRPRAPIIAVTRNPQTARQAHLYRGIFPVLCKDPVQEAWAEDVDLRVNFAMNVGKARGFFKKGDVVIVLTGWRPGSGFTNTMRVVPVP

Max response, inactive:
Nc1cccc(S(=O)(=O)N2CCCN(S(=O)(=O)c3ccc4c(c3)OCCO4)CC2)c1 -0.314%
CNc1cccc(S(=O)(=O)N2CCCN(S(=O)(=O)c3ccc4c(c3)OCCO4)CC2)c1 3.54%
O=C1CCc2cc(S(=O)(=O)Nc3cc(F)cc(Cl)c3)c(F)cc2N1 1.25%
CN(C)c1cccc(S(=O)(=O)N2CCCN(S(=O)(=O)c3ccc4c(c3)OCCO4)CC2)c1 1.92%
O=C1CCc2cc(S(=O)(=O)Nc3ccc(F)c(Cl)c3)ccc2N1 -1.6%
CSc1cc2c(s1)c1cnn(Cc3cccc(N)c3)c(=O)c1n2C 7.82%
Cc1ccc(NS(=O)(=O)c2cc3c(cc2Cl)CCC(=O)N3)cc1Cl 4.8%
Cc1ccc(NS(=O)(=O)c2ccc3c(c2)CCC(=O)N3)cc1C -6.39%
Cc1ccc(Cl)cc1NS(=O)(=O)c1cc2c(cc1F)NC(=O)CC2 -4.17%
Cc1cc2c(s1)c1cnn(Cc3c(Cl)ccc(C)c3F)c(=O)c1n2C 4.91%
